8 compounds from PubChem BioAssay (NCI) can be followed below.

What all share (experiment): NCI-60 one-dose screen, 48 h (100 = growth as untreated, 0 = no growth, -100 = all killed)
Holding throughout (conditions): 10 µM unless noted

In assay [1] the test system is SK-MEL-2 melanoma.
The test system of assay [2] is EKVX NSCLC.
The subject of assay [3] is SN12C renal.
Assay [4] has as its system UO-31 renal.
For assay [5], the system named is TK-10 renal.
Assay [6] has as its system CAKI-1 renal.
Assay [7] has as its system A498 renal.
In assay [8] the test system is CCRF-CEM leukemia.
In assay [9] the test system is SR leukemia.
Assay [10] relates to RPMI-8226 leukemia.
For assay [11], the system named is OVCAR-8 ovarian.
Assay [12] relates to OVCAR-5 ovarian.
The test system of assay [13] is OVCAR-4 ovarian.
In assay [14] the test system is SK-OV-3 ovarian.
Assay [15] concerns IGROV1 ovarian.
The subject of assay [16] is OVCAR-3 ovarian.
The subject of assay [17] is HS 578T breast.
For assay [18], the system named is NCI/ADR-RES ovarian.
For assay [19], the system named is MOLT-4 leukemia.

The panel holds about 83,000 compounds, 20% with a hit somewhere; the sample as a whole holds those more often.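 Treatment: one concentration, 48 hours, 96-well format. Scoring: percent growth, with anything below 10 considered active.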 Values without a mark were called inactive. Calls of active or inactive are those of the source.

Regarding `C[n+]1cc2cc(C(N)=O)[nH]c3c(=N)c(Cl)c(N)c1c23`, the growth in assay [1] was 96.1%; in assay [2], 101%; in [3], 53.6%; in [4] it was 81.1%; in [5], 73.9%; in assay [6] it was 79.9%. For the same compound, the growth in [7] was 71.9%; in assay [8] it was 37.6%; in [9], 37.6%; in assay [10], 73%; in [11], 43.1%; in [12], 62%. Also, the growth in assay [13] was 73%; in [14], 60%; in [15], 65.1%; in [16], 63.1%; in [17], 108%; in assay [18], 60%.
With `COc1ccc(N2CCN(c3nc(-c4cc(OC)c(OC)c(OC)c4)nc4ccccc34)CC2)cc1`, the growth in [1] was 93.6%; in assay [2], 85%; in [3], 90.1%; in [4], 69.9%; in assay [5] it was 113%; in [6], 84.1%. Further, the growth in assay [7] was 79.5%; in assay [8], 91.3%; in [9], 42.6%; in assay [10], 54.8%; in assay [11], 71.1%; in [12] it was 93.5%. The growth in [13] is 88%; in [14], 91.4%; in assay [15] it was 97%; in [16] it was 94.6%; in assay [17], 65.2%; in assay [18], 65.3%.
Regarding `COc1cc(C2CC(=O)Nc3c2c(C)nn3-c2nc3ccccc3[nH]2)c(OC)c2c1OCO2` (configuration not stated), the growth was 80.7% in assay [1]; 71.7% in assay [2]; 82.2% in [3]; 40.2% in [4]; 36.4% in assay [5]; 40.6% in [6]. Moreover, the growth in assay [7] was 38.8%; in assay [8] it was 61.7%; in assay [19], 13.5%; in [10], 60.1%; in assay [11] it was 67.9%; in assay [12], 105%. The growth in assay [13] is 76%; in assay [14] it was 81.7%; in [15] it was 63.1%; in [16], 68.8%; in [17] it was 53.1%; in assay [18] it was 63.2%.
Consider `CCN(CC)c1ccc2nc3c4ccccc4c(=NC(=O)c4ccccc4-c4c5ccc(N(CC)CC)cc5[o+]c5cc(N(CC)CC)ccc45)cc-3oc2c1`, for which the growth in [1] was 41.7%; in assay [2], 54.6%; in [3], 64%; in assay [4], 32.6%; in assay [5] it was 74.6%; in assay [6] it was 55.2%. In addition, the growth in assay [7] was 86.9%; in assay [8], 24.4%; in assay [19] it was -23.9% (active); in assay [10] it was 1.89% (active); in assay [11], 43.8%; in assay [12], 73%. Moreover, the growth was -47.4% (active) in assay [13]; 78.9% in [14]; -66.6% (active) in assay [15]; -50.1% (active) in [16]; 63.3% in assay [17]; 51.5% in [18].
Consider `O=C(CSc1nnc(-c2ccc(NC(=O)c3cccnc3)cc2)o1)N[C@@H](Cc1ccc(O)cc1)C(=O)O`, for which the growth was 99.8% in [1]; 110% in assay [2]; 94.4% in [3]; 85.1% in assay [4]; 106% in [5]; 92.4% in assay [6]. Further, the growth is 117% in [7]; 96.6% in assay [8]; 99.8% in assay [19]; 99.8% in [11]; 106% in assay [12]; 120% in [13]. In addition, the growth in assay [14] is 101%; in assay [15] it was 102%; in [16] it was 120%; in [17], 96.9%; in assay [18], 104%.
Regarding `C=C(C)[C@@H]1CC[C@]2(C)[C@H](CC=C3[C@@H]4CC(C)(C)CC[C@]4(C(N)=O)CC[C@]32C)[C@@]1(C)CCC#N`, the growth in assay [1] was -0.287% (active); in [2], 46.1%; in assay [3], -48.1% (active); in assay [4] it was 17.6%; in assay [5] it was 12.7%; in assay [6], 18.4%. Also, the growth is 7.55% (active) in assay [7]; 39.8% in assay [8]; 24.1% in [19]; 6.44% (active) in assay [10]; 26.5% in assay [11]; 47% in assay [12]. Further, the growth is 20% in assay [13]; 48.1% in assay [14]; 53.1% in assay [15]; 23.5% in assay [16]; 51% in assay [17]; 35% in assay [18].
Take `Cc1cccc(Cc2cnc(NC(=O)/C=C/c3ccco3)s2)c1`: the growth in [1] was 30.8%; in assay [2], 33.7%; in [3] it was 29.3%; in [4], 37.3%; in [5] it was 52.8%; in assay [6], 30.4%. The growth in [7] is 13.8%; in assay [19], 15.9%; in [9], 13.7%; in assay [10], 27.9%; in assay [11], 13.7%; in assay [12], 39.1%. Moreover, the growth is 55.6% in assay [13]; 33% in assay [14]; 22.2% in [15]; -2.76% (active) in [16]; 14.8% in assay [17]; -24.6% (active) in [18].
For the compound `Cc1cc(C)c2c(-c3nnc(N)s3)cc(=O)oc2c1`, the growth in assay [1] is 114%; in assay [2], 97.2%; in assay [3] it was 99.3%; in assay [4] it was 88%; in assay [5], 108%; in assay [6], 89.3%. In addition, the growth was 79.9% in assay [7]; 106% in assay [19]; 105% in assay [9]; 72.3% in assay [10]; 102% in assay [11]; 103% in assay [12]. The growth was 100% in assay [13]; 108% in assay [14]; 101% in assay [15]; 92.4% in [17]; 102% in assay [18].
